From PubChem BioAssay AID686978 (National Center for Advancing Translational Sciences (NCATS), 2013)
About 64,000 (15%) of roughly 420,000 compounds were called active. Another 27% or so got no clear call; they are omitted. A selection follows. Values without a mark were called inactive. The call rests on the fitted dose curve; in most records, active means well fitted inhibition curve with a large enough effect; inconclusive means small, poorly fitted or top-dose-only effect; inactive means flat fitted curve, though single readings scatter.

assay: qHTS for Inhibitors of human tyrosyl-DNA phosphodiesterase 1 (TDP1): qHTS in cells in absence of CPT; details: DT40 Tdp1-/- hTDP1 cells, no CPT, ATP luminescence, 48 h; activity change, negative = growth inhibition: at 46.2 µM (top of the series); further: nearly all actives have a fitted effect of over 55% in size
How it was run: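 No-CPT arm: Tdp1-/-;hTDP1 DT40 cells (400/well) plus compounds, incubated ≥48 hr at 37 °C. Readout CellTiter-Glo luminescence.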
On the % scale 0 is the no-effect control and ±100 the full control effect; potency means the concentration at half of the fitted maximal effect.

Row | SMILES | activity change, negative = growth inhibition [%] | Potency
1 | CCCCN(C(=O)c1cccc(N2C(=O)c3ccccc3C2=O)c1)c1c(N)n(CCCC)c(=O)[nH]c1=O | 17.5 | 
2 | O=C(CSc1nnc(SCc2ccc(F)cc2)s1)Nc1ccc(C(=O)O)cc1 | 5.88 | 
3 | O=C(NCc1cccc(C(F)(F)F)c1)c1cccc(S(=O)(=O)N2CCN(Cc3ccccc3)CC2)c1 |  | 18.4 µM (active)
4 | CCCCn1c(SCC(=O)N2CCOCC2)nc2c1c(=O)n(C)c(=O)n2C | -17.5 | 
5 | Cc1ccn(C(CC(=O)c2ccc(Br)cc2)C(=O)O)n1 (stereo not drawn) | -3.5 | 
6 | COCCN1C(=O)N[C@@H](c2ccccc2)C(C(=O)OC)=C1C | -8.68 | 
7 | CCc1ccc(CNC(=O)C2CCN(c3nn4cc(-c5ccc(F)cc5)nc4s3)CC2)cc1 | -16.1 | 
8 | Fc1cccc(Cl)c1CSc1ccc(-c2ccco2)nn1 | -19.1 | 
9 | CC(C)OC(=O)Cn1nc(C(F)(F)F)c2c1CCCC2 | -2.71 | 
10 | O=C(CN1CCN(C2CCCCC2)CC1)Nc1ccccc1N1CCCCC1 |  | 22.4 µM (active)
11 | CC(=O)c1sc(NC(=O)CCN2C(=O)C3CC=CCC3C2=O)nc1-c1ccccc1 (stereo not drawn) | 0.639 | 
12 | Cc1ccc2c(C)c(C(=O)N(C)Cc3ccncn3)oc2c1C | 15.4 | 
13 | Cc1cccc(N(C(=O)c2csnn2)C(C(=O)NCc2ccccc2)c2ccncc2)c1 (stereo not drawn) | -21.1 | 
14 | COc1ccc(-c2cc(NC=O)c3ncc(-c4cccc(C(=O)N(C)C)c4)n3c2)c(OC)c1 |  | 16.4 µM (active)
15 | COc1ccc(N2CCN(C(=O)CCc3nc(-c4ccc(C)cc4)no3)CC2)cc1 | -22.3 | 
16 | O=Cc1cn(-c2ccccc2)nc1-c1ccccn1 | -16.8 | 
17 | CCOC(=O)CSc1nnc(NC(=O)c2cccc(S(=O)(=O)N3CCCCC3)c2)s1 | -1.98 | 
18 | CCC(CC)c1nnc(NS(=O)(=O)Cc2ccccc2)s1 | -0.792 | 
19 | CCCc1cc(=O)[nH]c(SCc2ccc(C#N)cc2)n1 | -8.85 | 
20 | Cn1c(=O)c(C(=O)O)nn(-c2ccccc2)c1=O |  | 16.4 µM (active)
21 | FC(F)Oc1ccccc1NC(=S)Nc1cccc(Cl)c1Cl | -28.8 | 
22 | COc1ccccc1/C=N/N1CCN(Cc2ccccc2Cl)CC1 | 9.68 | 
23 | O=C(Nc1ccc2nc(SCC(=O)N3CCCc4ccccc43)sc2c1)c1ccc(F)cc1 |  | 2.91 µM (active)
24 | CC1CC(=O)N(CC(=O)Nc2cccc(Cl)c2)c2ccccc2S1(=O)=O (stereo not drawn) | -4.87 | 
25 | O=C(CSc1n[nH]c(=O)n1-c1ccccc1)Nc1ccccc1C(F)(F)F | 10.9 | 

Row | SMILES | activity change, negative = growth inhibition [%] | Potency
26 | O=C(NCc1cccc(Cl)c1)C1CCN(c2nnc(N3CCCC3=O)s2)CC1 | 1.66 | 
27 | O=C(Oc1cccnc1)c1cc2ccccc2oc1=O | -3.98 | 
28 | Cc1ccc(-n2nnnc2CNC(=O)c2ccccc2C)cc1C | -10.6 | 
29 | COc1ccc(C(=O)COC(=O)c2c(C)noc2C)cc1Cl | -23.2 | 
30 | Cc1nn(CC(=O)NCC2CCCO2)c(=O)c2cc3ccccc3n12 (stereo not drawn) | -3.75 | 
31 | O=S(=O)(O)CCN1CCOCC1 | -6.34 | 
32 | CCCCN1CC(C)(C)[C@H](CC(=O)Nc2ccc(Br)cc2)C1=O |  | 16.4 µM (active)
33 | Cc1cccc(Cn2c(=O)n(CCC(=O)NCCc3ccc(Cl)cc3)c(=O)c3sccc32)c1 | -14.5 | 
34 | CSc1ncccc1C(=O)NCC(c1ccco1)N1CCCCC1 (stereo not drawn) | -2.23 | 
35 | Cc1ccc(S(=O)(=O)c2ccc(Cl)cc2)cc1S(=O)(=O)NC(C(=O)O)C(C)C (stereo not drawn) | -8.65 | 
36 | COc1cccc(CNC(=O)c2ccc3c(Cl)c4c(nc3c2)CCCC4)c1 |  | 23.1 µM (active)
37 | COc1cccc(NC(=O)COC(=O)CCOc2ccccc2OC)c1 | 10.3 | 
38 | CCOC(=O)c1ccc2[nH]c(C)c(CN3CCN(C)CC3)c(=O)c2c1 | 0.859 | 
39 | CC(C)CCn1c(CN(C)Cc2ccccc2)nc2c1c(=O)n(C)c(=O)n2C |  | 6.51 µM (active)
40 | Cc1ccc(O)c(NC(=O)COc2cc(C)ccc2C)c1 | -27.4 | 
41 | CC(C)c1ccc(C(=O)OC2CCOC2=O)cc1 (stereo not drawn) | -20.9 | 
42 | O=C1c2cccnc2C(Nc2ccc(S(=O)(=O)N3CCCCCC3)cc2)N1Cc1ccccc1 (stereo not drawn) | -25.2 | 
43 | COCCNc1cc(NCCOC)c([N+](=O)[O-])cc1[N+](=O)[O-] | 13.4 | 
44 | O=C(CCS(=O)(=O)c1ccccc1Cl)Nc1ccc(S(=O)(=O)Nc2ncccn2)cc1 | 39 | 
45 | CN(C)c1nc(-c2cccnc2)nc(-c2ccc(Cl)cc2)c1C#N | -26.8 | 
46 | O=C(NCc1ccccn1)C1CCN(S(=O)(=O)c2ccc(Br)cc2)CC1 | 4.5 | 
47 | O=C(NNC(=O)c1ccc(-c2ccccc2)cc1)Nc1ccccc1 | -14.5 | 
48 | COc1cccc(CNc2nc(NCc3ccccc3OC)nc3ccsc23)c1 |  | 9.2 µM (active)
49 | Cn1c(SCC(=O)C(C)(C)C)nnc1-c1ccccn1 | 27.4 | 
50 | CN(C(=O)c1cccc(NC(=O)Cc2ccc(NC(=O)C3CCCN(C(=O)C4CC4)C3)cc2)c1)C1CC1 (stereo not drawn) | 0.0642 | 

Row | SMILES | activity change, negative = growth inhibition [%] | Potency
51 | O=C(Cc1ccc(Cl)c(Cl)c1)Nc1ccc(SC(F)F)cc1 | -118 | 
52 | COc1ccc(Cl)cc1S(=O)(=O)N1CCC(O)(c2ccc(Cl)cc2)CC1 | -23.4 | 
53 | O=C(O)CSc1ccc(S(=O)(=O)N2CCCC2)cn1 | 4.27 | 
54 | CCCCC(=O)Nc1nc(C)c(-c2csc(Nc3ccc(Cl)cc3)n2)s1 |  | 23.1 µM (active)
55 | CCc1ccc(CNC(=O)C2CCN(c3nnc(C)c4c(C)n(-c5ccc(C)cc5)nc34)CC2)cc1 |  | 5.17 µM (active)
56 | O=c1[nH]c(SCc2ccccc2)nnc1-c1ccccc1 | -13.7 | 
57 | CCc1c(C)sc(NC(=O)C2c3ccccc3Oc3ccccc32)c1C(=O)OC(C)C | 0.406 | 
58 | CCN1CCN(Cc2c(O)ccc3c(=O)c(-c4ccc(OC)c(OC)c4)c(C(F)(F)F)oc23)CC1 | -17.6 | 
59 | C#CCOCCOCCOCCNc1nc(N2CCN(C(=O)C([C@@H](C)CC)n3cc(C(N)COC(=O)C(F)(F)F)nn3)CC2)nc(N2CCN(C(=O)[C@H](CCCCN)n3cc(C(N)CC(C)C)nn3)CC2)n1 (stereo partly drawn) | -1.26 | 
60 | CCC(C)NC(=O)CSC1=Nc2ccccc2C2=NC(CCC(=O)NCc3ccco3)C(=O)N12 (stereo not drawn) | -3 | 
61 | CC(C)(O)C#Cc1ccc(CNC[C@H]2O[C@@H](n3cnc4c(=O)[nH]c(N)nc43)[C@H](O)[C@@H]2O)s1 | 2.14 | 
62 | Cc1cc2cc(CN(Cc3cccs3)Cc3nnnn3CC3CCCO3)c(=O)[nH]c2cc1C (stereo not drawn) |  | 20.6 µM (active)
63 | CC1CCC(N2CC(=O)N(CCC3=CCCCC3)C(c3ccc(F)cc3)C2=O)CC1 (stereo not drawn) |  | 10.3 µM (active)
64 | COC(=O)[C@@]1(Cc2ccc(F)cc2)[C@H]2c3cc(C(=O)N4CCCC4)n(Cc4ccc(OC(F)(F)F)cc4)c3C[C@H]2CN1C(=O)c1ccccc1 |  | 18.4 µM (active)
65 | Cc1n[nH]c(=O)n1-c1ccc(Oc2ccccc2)cc1 | -0.778 | 
66 | CC(C)Cc1nnc(NC(=O)CN2C(=O)NC3(CCCCC3)C2=O)s1 | -3.72 | 
67 | CCc1c(SCCC(=O)O)nc2ccccc2c1C | 1.49 | 
68 | COc1cccc(C(=O)NNC(=O)/C=C/c2ccccc2)c1 | 19.2 | 
69 | O=C(COC(=O)c1ccc(F)cc1)Nc1nc2ccc([N+](=O)[O-])cc2s1 | -18.2 | 
70 | Cc1cc(C)c2c(n1)sc1c(=O)n(-c3ccccc3)c(=O)[nH]c12 | -7.07 | 
71 | COc1ccc(C(CNC(=O)c2ccc(S(=O)(=O)Nc3ccccc3F)cc2)N(C)C)cc1 (stereo not drawn) | 0.312 | 
72 | CCOc1ccc(Br)cc1S(=O)(=O)Nc1ccc(S(=O)(=O)Nc2cc(C)on2)cc1 | -1.12 | 
73 | COc1ccc(Cn2ccn(CC(=O)Nc3cc(C)ccc3C)c(=O)c2=O)cc1 | 25 | 
74 | CC1(C)CC(=O)NC=C(c2ccccc2)C1 | -2.86 | 
75 | CC1(C)CC(=O)C(CC(=O)N2CCC(Cc3ccccc3)CC2)C(=O)C1 | -13.8 | 

Row | SMILES | activity change, negative = growth inhibition [%] | Potency
76 | CCc1c(O)cc2n(c1=O)-c1ccccc1C2(C)C | -23.2 | 
77 | COc1ccc(CNC(=O)[C@H](Cc2c[nH]c3ccccc23)NC(C)=O)cc1OC | -6.89 | 
78 | O=C(O)CCC(=O)Nc1nc2ccc([N+](=O)[O-])cc2s1 | 4.77 | 
79 | O=Cc1c(NCCCN2CCCC2=O)c2ccccc2[nH]c1=O | -12.5 | 
80 | Cc1cc2ccccn2c1C(=O)c1cccc(S(=O)(=O)N2CCOCC2)c1 |  | 16.4 µM (active)
81 | COCCNC(=O)Cn1cc(C(=O)c2cccs2)c2ccccc21 | 6.96 | 
82 | CC(C)C(NS(=O)(=O)c1cccs1)C(=O)Nc1nc(C(C)(C)C)cs1 (stereo not drawn) |  | 23.1 µM (active)
83 | COc1ccc([C@H]2CC(=O)C[C@@H](CCn3cc(CC4CCCC4)nn3)O2)cc1 | -23.7 | 
84 | Cc1ccc2nc3n(c(=O)c2c1)CCC3 | -1.96 | 
85 | CCC(=O)Nc1ccccc1C(=O)N1CCN(Cc2ccccc2)CC1 | -24.9 | 
86 | CC(=O)c1sc(N/N=C\c2ccc(C)cc2)nc1C | -6.34 | 
87 | CC(C)(CNC(=O)c1cc(=O)[nH]c2ccccc12)N1CCOCC1 | -4.44 | 
88 | CN(CCOc1ccccc1)C(=O)c1cc(COc2c(F)cccc2F)on1 | -24.9 | 
89 | CCCCCn1c(CCCNC(=O)c2ccccc2OC)nc2ccccc21 |  | 18.4 µM (active)
90 | CCN(CC)CCCC(C)n1c2nc(=O)[nH]c(=O)c-2nc2cc(Cl)ccc21 (stereo not drawn) |  | 8.2 µM (active)
91 | Cc1cc(S(=O)(=O)N2CCOCC2)ccc1OCC(=O)Nc1cccc(C(F)(F)F)c1 | -9.35 | 
92 | Cc1noc(C)c1C(=O)NCC1COc2ccccc2O1 (stereo not drawn) | 0.0516 | 
93 | COc1ccc2c(c1)CCc1cnc(-n3ncc(C(=O)NCCN4CCOCC4)c3C)nc1-2 | -29.3 | 
94 | CC1=C(C(=O)N2CCOCC2)CC(CC(=O)NCc2ccco2)C(=O)N1Cc1ccc(F)cc1 (stereo not drawn) | -16.3 | 
95 | CCCOc1ccc(C(=O)C(CCC(CNCC)C(=O)c2ccc(OCCC)cc2)CNCC)cc1 (stereo not drawn) |  | 0.92 µM (active)
96 | CN(C)Cc1ccccc1C1(O)c2ccccc2CSc2ccccc21 (stereo not drawn) |  | 23.1 µM (active)
97 | O=C(/C=C/c1ccc(F)cc1)NCCNC(=O)/C=C/c1ccc(F)cc1 | 4.93 | 
98 | O=C(COc1ccc(S(=O)(=O)N2CCCCC2)cc1)NCc1ccccn1 | -9.77 | 
